Rows were chosen to be rich in hits. Some 1.6% of all compounds tested hit in one or more screens of this group.
MOR-DOR ag = OPRM1-OPRD1 heterodimerization agonism; P35372+P41143; cells, luminescence; activation, % at 9.3 µM; 340,000 compounds, 0.3% hits; in the data active = activation above about 18%;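 note: 0% = vehicle-treated cells and 100% = reference agonist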
HTR2A ag = agonists of mouse serotonin 5-HT2A receptor (HTR2A). CHO-K1 mHTR2A beta-arrestin complementation, luminescence; percent of 30 µM serotonin response. P35363. activation, % at 7.6 µM. 360,000 compounds, 0.66% hits;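 active = activation above a run cutoff, the mean activation of all tested compounds plus 3 SD, cut at about 14% in these data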;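 note: 0% = plate median of compound wells and 100% = 30 µM serotonin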
Target sequence (P35363 whole entry, looked up): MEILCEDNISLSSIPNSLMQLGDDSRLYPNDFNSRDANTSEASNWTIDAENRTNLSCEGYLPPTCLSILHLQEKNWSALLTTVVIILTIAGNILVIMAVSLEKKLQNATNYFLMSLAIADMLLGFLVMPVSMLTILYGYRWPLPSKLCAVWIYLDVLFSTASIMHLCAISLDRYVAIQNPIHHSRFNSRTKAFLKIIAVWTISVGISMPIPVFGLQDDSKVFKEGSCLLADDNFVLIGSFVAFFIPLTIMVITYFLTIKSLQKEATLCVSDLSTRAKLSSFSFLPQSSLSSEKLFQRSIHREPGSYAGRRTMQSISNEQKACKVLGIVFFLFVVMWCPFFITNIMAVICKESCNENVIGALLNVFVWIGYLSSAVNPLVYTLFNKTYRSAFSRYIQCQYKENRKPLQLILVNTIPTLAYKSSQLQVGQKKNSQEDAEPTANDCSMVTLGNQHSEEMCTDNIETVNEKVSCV
HTR5A ag ctr = activates human HTR5A in OPRM1-OPRD1 agonist counter-screen | P47898 | HTR5A agonist assay, luminescence, cell-based | activation, % at 9.3 µM | 340,000 compounds, 0.61% hits; in the data active = activation mostly above about 9.5%, no sharp cut-off; inactive = mostly below about 7.6%;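 note: 0% = cells with vehicle only and 100% = reference agonist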
HTR5A inv ag = HTR5A inverse agonism, opioid heterodimer counter-screen; P47898; HTR5A cell line, luminescence; inhibition, % at 9.3 µM; 340,000 compounds, 0.083% hits; AID 504634; in the data active = inhibition mostly above about 23%, no sharp cut-off; inactive = mostly below about 18%;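 note: 0% = cells with DMSO and 100% = no-cell wells with DMSO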
OPRM1-OPRD1 inv = inverse agonists of human mu-delta opioid receptor heterodimerization | P35372+P41143 | cell-based MOR-DOR heterodimer luminescence, inverse agonism | inhibition, % at 9.3 µM | 340,000 compounds, 0.21% hits | AID 504357; in the data active = inhibition above about 22%, passing the limit was not always enough;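 note: 0% = cells with DMSO and 100% = wells without cells with DMSO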
MOR ag counter = activates human mu opioid receptor in HTR2A counterscreen. shares compounds with HTR2A ag. activation, % at 9.3 µM. U2OS OPRM1 beta-arrestin PathHunter, luminescence; DMSO 0%, DAMGO 9.3 µM 100%. 2,300 compounds, 5.3% hits;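 active = mean activation above the mean of DMSO-only wells plus 3 SD, cut at about 0.5% in these data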
HTR2A ag conf = confirmation of mouse HTR2A serotonin receptor agonists | shares compounds with HTR2A ag | CHO-K1 PathHunter beta-arrestin recruitment, luminescence; DMSO 0%, 30 µM serotonin 100% | activation, % at 7.6 µM | 2,300 compounds, 19% hits;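 active = mean activation across triplicates above the hit threshold derived in the original primary screen, cut at about 15% in these data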
Numbers without * were called inactive; x = not tested or not shown.

SMILES	MOR-DOR ag	HTR2A ag	HTR5A ag ctr	HTR5A inv ag	OPRM1-OPRD1 inv	MOR ag counter	HTR2A ag conf
O=C([C@H](Cc1ccccc1)NS(=O)(=O)c1ccc(Cl)cc1)N1CC[C@@]2(O)CCCC[C@H]2C1	-0.8	17.4*	2.3	-13.2	4.3	-0.7	-4.9
CC(=O)N1c2ccc(S(=O)(=O)NCCC(=O)Nc3ncccc3C)cc2CC1C (stereo not drawn)	-3.5	14.7*	-1.3	4.8	18.0	-0.7	-3.8
c1ccc(Nc2nc(N3CCCCC3)nc(N3CCNCC3)n2)cc1	2.9	54.7*	2.6	16.4	-16.8	-0.5	31.1*
CC(=O)NC(C)(c1ccccc1)c1nc(-c2cccc3cccnc23)cs1 (stereo not drawn)	x	-1.2	x	x	x	x	x
O=C1CN(C(=O)CN2CCN(S(=O)(=O)c3ccccc3F)CC2)c2ccccc2N1	x	-3.9	x	x	x	x	x
O=C(CN1CCN(c2ccccn2)CC1)Nc1cccc(S(=O)(=O)N2CCCC2)c1	-1.4	19.4*	1.7	-4.8	7.1	0.2	69.1*
COc1cc(/C=N/NC(=O)CC(=O)NC2CCCCC2)ccc1O	-2.6	15.8*	-0.8	2.4	13.8	0.9*	4.7
CCSc1nsc(NC(=O)Nc2ccccc2Cl)n1	7.2	-2.1	4.8	-17.8	-34.6	x	x
CCOC(=O)[C@H]1[C@H]2COc3ccc(Cl)cc3[C@@H]2N2C(=O)c3ccc(C)cc3NC(=O)[C@@]12C	-0.1	14.5*	2.3	-6.2	0.3	-0.5	-3.3
CCn1cc(CN2CCC(C(=O)Nc3cccc(-c4cccc(F)c4)c3)CC2)cn1	-4.3	-9.5	2.2	-7.4	14.1	x	x
Cc1cc(C)c(C)c(Cn2c(CO)nc3ccccc32)c1C	1.4	14.9*	9.9	-0.9	-7.8	-0.1	-1.4
Cn1c(=O)[nH]c(=O)c2c1nc(N1CCNCC1)n2Cc1ccccc1	-2.7	-1.5	0.8	-3.0	13.4	x	x
O=S(=O)(Nc1ccc2oc(-c3ccccc3)nc2c1)c1ccccc1	3.5	15.2*	4.8	-12.5	-19.7	0.3	4.5
O=C(NN1C(=O)c2ccccc2C1=O)C1CCCCC1	0.6	-1.6	0.6	-3.9	-3.2	x	x
COc1cc(OC)cc(C(=O)NCC(=O)N2CCC(C)CC2)c1	-2.6	27.8*	-0.5	4.3	15.3	-0.4	2.8
COC(=O)[C@]12CCCCC=C1N(Cc1cccc3ccccc13)C(=O)[C@H](CC(=O)NCc1cccs1)C2	x	-0.1	x	x	x	x	x
O=C1CN(C(=O)C2CCC(=O)N(CCc3ccc(Cl)cc3)C2)CCN1 (stereo not drawn)	-2.3	16.7*	6.4	3.8	12.5	-0.6	2.2
COCC(C)n1c(C)cc(C(=O)COC(=O)C2=NN(c3ccccc3)C(=O)CC2)c1C (stereo not drawn)	-2.6	0.2	-1.1	2.8	12.2	x	x
COc1cc([N+](=O)[O-])ccc1NC(=O)/C=C\C(=O)O	-1.1	22.5*	-1.4	26.0	6.0	-0.7	-5.3
COc1ccc(C)cc1NC(=O)c1ccc(CN2CCN(c3ccccc3)CC2)cc1	0.2	35.8*	5.7	-12.3	-1.3	-0.4	60.9*
CC(C)C[C@@H]1COc2cc(N3CCSCC3)ccc2S(=O)(=O)N1	x	-5.0	x	x	x	x	x
Cc1ccc(C(=O)NNC(=O)Cn2ccc(C(F)(F)F)n2)o1	2.2	16.1*	0.2	-34.1	-14.0	-0.5	-1.3
CCCOc1ccc(C(=O)Nc2ccc3c(c2)OCO3)cc1	-0.7	1.0	0.9	-22.0	2.3	x	x
CCOC(=O)c1cc2c(c(-c3cccc(-c4cc5ccccc5o4)c3)n1)[C@@H](CCO)N(S(=O)C(C)(C)C)C2 (stereo partly drawn)	x	1.3	x	x	x	x	x
Cc1nc(/C(N)=N/OC(=O)c2c(-c3ccccc3Cl)noc2C)cs1	2.7	-2.8	6.9	-1.0	-13.9	x	x
CCCC(C)(C)C(=O)N1CCC1(C)C(=O)NS(=O)(=O)c1cccc(Cl)c1 (stereo not drawn)	x	8.2	x	x	x	x	x
C=C(C)C1CC=C(CN2CCC(C(=O)OCC)CC2)CC1 (stereo not drawn)	6.8	17.8*	5.8	-7.4	-37.1	-0.2	26.1*
CC1(C)OC2COC(c3[nH]nc4c(=O)[nH]c(=O)[nH]c34)C2O1 (stereo not drawn)	x	-3.0	x	x	x	x	x
